Assay outcomes as filed in PubChem.
Hits are enriched below; roughly 3.3% of the tested compounds scored in any of these assays.
RE007 growth inh: less growth of the S. pombe RE007 Vpr strain; S. pombe RE007 Vpr strain, BacTiter-Glo ATP luminescence, 24 h; 360,000 tested, 0.21% active; Potency, µM (titrated, usually from 92.2 µM), for inactives: at the top dose activity change, negative = less growth, usual class: inhibitors; active means well fitted falling curve with a large enough effect; inconclusive means small, poorly fitted or top-dose-only effect; inactive means no such curve, though single readings can be large or run the other way; further: on the % scale 0 is the no-effect control and ±100 the full control effect; nearly all actives have a fitted effect of over 50% in size
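Fission yeast strain RE007, carrying one chromosomally integrated HIV-1 vpr copy, was seeded at OD 0.01 in PMG+AL medium with 23 nL pinned compound. After 24 h at 30 °C and 99% humidity, viability was read by BacTiter-Glo luminescence.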
Sm TGR block: blocks Schistosoma mansoni thioredoxin glutathione reductase; Q962Y6; purified TGR, DTNB reduction, TNB absorbance 405 nm; Potency, µM (highest dose often 114 µM), for inactives: top-dose activity change, negative = inhibition, usual class: inhibitors; 360,000 tested, 3% active; AID 485364; further: on the % scale 0 is the no-effect control and ±100 the full control effect; nearly all actives have a fitted effect of over 60% in size
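Kinetic colorimetric format: TGR-catalysed, NADPH-driven DTNB reduction monitored via TNB absorbance. Enzyme dispensed at 20 nM; compound exposure 15 min at room temperature before reaction start.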
NS1 inh: influenza NS1 inhibition | Potency, µM (highest dose often 46.1 µM), for the others: at the top dose activity, positive = more growth | 270,000 tested, 0.4% active; calls by dose curve; further: actives are rising curves; nearly all actives have a fitted effect of over 50% in size
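Recovery from NS1-induced slow growth read by OD600 in budding yeast switched to galactose assay medium (pH 6.0, -URA) at 1:100 dilution. Compound 23 nl per well; the matching strain lacking NS1 serves as control.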
SARS PLpro yeast: blocks SARS-CoV papain-like protease in a yeast assay | Potency, µM (doses to about 32.9 µM), inactives show top-dose activity, positive = growth rescue, hits mostly activators | 330,000 tested, 0.19% active | AID 485353 | S. cerevisiae expressing SARS-CoV PLpro, growth rescue; calls by dose curve; further: 0% is about no effect; nearly all actives have a fitted effect of over 55% in size
Tb PYK inh: blocks Trypanosoma brucei pyruvate kinase. Q57TT1. TbPYK enzyme, Kinase-Glo Plus ATP luminescence, 45 min. Potency, µM (highest dose often 76.8 µM), for the others: at the highest dose activity, negative = inhibition, actives largely listed as inhibitors. 410,000 tested, 0.12% active. AID 624173; further: on the % scale 0 is the no-effect control and ±100 the full control effect; nearly all actives have a fitted effect of over 50% in size
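T. brucei PYK with substrate was exposed to pin-transferred compounds across a concentration series, then started with 130 uM ADP (final). After 45 min at room temperature, Kinase-Glo Plus luminescence was read, normalized and curve-fitted.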
LmPK inh: inhibitors of Leishmania mexicana pyruvate kinase; purified LmPK, Kinase-Glo ATP luminescence, 1 h; 290,000 tested, 0.37% active; Potency, µM (top dose mostly 57.5 µM), for the others: top-dose activity change, negative = inhibition, hits mostly inhibitors; AID 1721; Q27686; further: on the % scale 0 is the no-effect control and ±100 the full control effect
Target sequence (Q27686 whole entry, looked up): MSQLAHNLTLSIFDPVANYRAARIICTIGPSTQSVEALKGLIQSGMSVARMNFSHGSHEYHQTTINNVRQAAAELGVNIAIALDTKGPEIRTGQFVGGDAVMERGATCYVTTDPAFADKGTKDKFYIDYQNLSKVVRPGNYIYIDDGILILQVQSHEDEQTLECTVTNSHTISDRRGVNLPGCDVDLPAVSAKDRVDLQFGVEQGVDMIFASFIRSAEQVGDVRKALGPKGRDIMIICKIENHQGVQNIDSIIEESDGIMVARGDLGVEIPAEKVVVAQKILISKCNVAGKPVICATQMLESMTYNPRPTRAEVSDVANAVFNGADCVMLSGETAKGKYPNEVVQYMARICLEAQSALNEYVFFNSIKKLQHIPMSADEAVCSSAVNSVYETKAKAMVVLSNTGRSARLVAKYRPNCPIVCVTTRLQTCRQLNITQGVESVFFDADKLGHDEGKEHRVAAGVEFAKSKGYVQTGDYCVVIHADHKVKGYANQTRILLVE
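Screened at intermediate enzyme activity to detect both inhibitors and activators: LmPK at 0.1 nM, with a 0.5 nM enzyme column as activation reference. PEP 0.5 mM, ADP 0.1 mM; ATP detected by luminescence after 1 h.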
Starred values were filed as active, the others as inactive. Unless noted, the call rests on the fitted dose curve; in most records, active means well fitted curve in the direction sought with a large enough effect; inconclusive means small, poorly fitted or top-dose-only effect, or another doubt; inactive means no such curve, though single readings can be large; an effect the other way counts as inactive or inconclusive. Potency means the concentration at half of the fitted maximal effect.

Screening CC(C)NS(=O)(=O)c1ccc(CCC(=O)NCc2ccccn2)cc1 returned RE007 growth inh -4%, Sm TGR block 100µM*, NS1 inh 14%, SARS PLpro yeast 3%, Tb PYK inh 1% and LmPK inh -1%.
`COCCNC(=O)CSc1cn(CC(=O)N2CCCCCC2)c2ccccc12` gave Sm TGR block 3% and Tb PYK inh -12%.
Screening CCOc1ccc(S(=O)(=O)n2nc(C)c(S(=O)(=O)N3CCCCC3)c2C)cc1 returned Sm TGR block -2% and Tb PYK inh -7%.
O=C(CSc1c2c(nc3cc(Cl)ccc13)CCCC2)NCc1ccco1 was read as RE007 growth inh 16%, Sm TGR block 89µM*, NS1 inh -55%, SARS PLpro yeast -4%, Tb PYK inh -5% and LmPK inh -3%.
Screening Cc1ccc(NC(=S)NNC(=O)C2CC2c2ccc(C)cc2)cc1 (stereo not drawn) returned RE007 growth inh 12%, Sm TGR block -3%, NS1 inh -6%, SARS PLpro yeast inconclusive, Tb PYK inh -11% and LmPK inh -1%.
Screening CCNC(=S)NNc1ccccc1 returned RE007 growth inh inconclusive, Sm TGR block 14µM*, NS1 inh -40%, SARS PLpro yeast -3%, Tb PYK inh -8% and LmPK inh 3%.
CCC1Oc2ccc(C)cc2N(CC(=O)NCCCN2CCCCC2CC)C1=O (stereo not drawn) was read as RE007 growth inh -20%, Sm TGR block -3%, NS1 inh 2%, SARS PLpro yeast -3%, Tb PYK inh -1% and LmPK inh 5%.
Screening Cc1ccc(S(=O)(=O)N/N=C\c2ccc([N+](=O)[O-])o2)cc1 returned RE007 growth inh inconclusive, Sm TGR block 20µM*, NS1 inh -11%, SARS PLpro yeast -29%, Tb PYK inh -17% and LmPK inh -1%.
Screening Oc1ccc2c(c1)OCC1(O)Cc3cc(O)c(O)cc3C21 (stereo not drawn) returned RE007 growth inh 2% and Tb PYK inh 11µM*.
Screening CCOc1ccc(N2C(=O)CC(N3CCN(c4ccc(F)cc4)CC3)C2=O)cc1 (stereo not drawn) returned RE007 growth inh -11%, Sm TGR block 45µM*, NS1 inh 3%, SARS PLpro yeast -4%, Tb PYK inh 1% and LmPK inh 3%.
`CCN(CC)CCOC(=O)c1cccnc1` gave Tb PYK inh 2%.
CN(C)c1ccc(/C=C/c2ccc3c4ccccc4ccc3[n+]2-c2ccccc2)cc1 was read as RE007 growth inh 28µM*, Sm TGR block inconclusive, SARS PLpro yeast -17%, Tb PYK inh inconclusive and LmPK inh 1%.
Screening Cc1ccc2oc3c(c(=O)c2c1)C(c1ccccc1F)N(CCCN1CCOCC1)C3=O (stereo not drawn) returned Sm TGR block 1% and Tb PYK inh 3%.
Cc1ccccc1-c1nc(-c2cccnc2)no1 was read as RE007 growth inh -25%, Sm TGR block 0%, NS1 inh -52%, SARS PLpro yeast 6%, Tb PYK inh -3% and LmPK inh -23%.
For CC(=O)N1CCc2cc(C(=O)CN3CCC(C)CC3)ccc21 the results were RE007 growth inh -7%, Sm TGR block 28µM*, NS1 inh -1%, SARS PLpro yeast -6%, Tb PYK inh 5% and LmPK inh 0%.
O=C(NCc1ccccc1)C1=C[C@@H](c2ccccc2)C[C@@H](OCc2ccc(CO)cc2)O1 was read as RE007 growth inh -12%, Sm TGR block 50µM*, NS1 inh -2%, SARS PLpro yeast -3%, Tb PYK inh 0% and LmPK inh -1%.
COc1ccc(CCn2c(C)c(C(C)=O)c(C(C)=O)c2C)cc1OC was read as RE007 growth inh 13%, Sm TGR block 2%, SARS PLpro yeast 2%, Tb PYK inh -3% and LmPK inh -1%.
